# Test results as given in the supplement of paper PMC10037445.
# In all, about 2,900 compounds were measured (“NF-kB SEAP reporter activity, fold change vs agonist alone”: median about 0.99, highest 2% from about 2.6 on). This is one part of a sample in which the highest values are shown more often than they occur.
# Tests used:
# RAW-Dual [1] = assay: NF-kB SEAP reporter activity, fold change vs agonist alone; higher = enhanced NF-kB activity; conditions: library stock concentration (final ~1000-fold dilution): 10 mM
# In short: (§1)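 RAW-Dual macrophages (50,000 cells/well in DMEM, 384-well plates) received 50 nL of library stock by pin tool, then a PRR agonist 1 h later, and were kept at 37 °C, 5% CO2. After 20 hours, supernatant was read for IRF by QuantiLuc luminescence and for NF-κB by QuantiBlue absorbance at 620 nm. Reporter activity is fold change over agonist-alone wells. Cytotoxic wells had IncuCyte confluency below 70% of agonist controls in both mask sets.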
# RAW-Dual [2] = assay: NF-kB SEAP reporter activity, fold change vs agonist alone; cytotoxicity flag (confluency mask): not cytotoxic; higher = enhanced NF-kB activity
# In short: as §1
# RAW-Dual [3] = assay: NF-kB SEAP reporter activity, fold change vs agonist alone; cytotoxicity flag (confluency mask): cytotoxic (confluency <70% of control); higher = enhanced NF-kB activity
# In short: as §1
# [4] = cytotoxicity flag (confluency mask): not cytotoxic, agonist: MPLA (TLR4) […]
# [5] = agonist: ODN 1826 (TLR9) 0.5 ug/mL
# [6] = agonist: Pam2CSK4 (TLR2/6) 0.1 ug/mL
# [7] = agonist: Pam3CSK4 (TLR2/1) 0.1 ug/mL
# [8] = cytotoxicity flag (confluency mask): not cytotoxic, agonist: Imiquimod (TLR7) […]
smiles,measurement,setting,value
CC(C)(C)c1nc(-c2cccc(NS(=O)(=O)c3c(F)cccc3F)c2F)c(-c2ccnc(N)n2)s1.CS(=O)(=O)O,NF-kB SEAP reporter activity,RAW-Dual [1]; [4],1.93
CC(C)(C)c1nc(-c2cccc(NS(=O)(=O)c3c(F)cccc3F)c2F)c(-c2ccnc(N)n2)s1.CS(=O)(=O)O (library stock concentration (final ~1000-fold dilution): 10 mM),NF-kB SEAP reporter activity,RAW-Dual [2]; agonist: LPS (TLR4) 0.1 ug/mL,3.17
same,NF-kB SEAP reporter activity,RAW-Dual [2]; [5],3.05
same,NF-kB SEAP reporter activity,RAW-Dual [2]; [6],2.08
same,NF-kB SEAP reporter activity,RAW-Dual [2]; [7],1.78
CC(C)(C)c1nc(-c2cccc(NS(=O)(=O)c3c(F)cccc3F)c2F)c(-c2ccnc(N)n2)s1,NF-kB SEAP reporter activity,"RAW-Dual [1]; cytotoxicity flag (confluency mask): cytotoxic (confluency <70% of control), agonist: Imiquimod (TLR7) […]",2.07
same,NF-kB SEAP reporter activity,"RAW-Dual [1]; cytotoxicity flag (confluency mask): cytotoxic (confluency <70% of control), agonist: MPLA (TLR4) […]",1.89
CC(C)(C)c1nc(-c2cccc(NS(=O)(=O)c3c(F)cccc3F)c2F)c(-c2ccnc(N)n2)s1 (library stock concentration (final ~1000-fold dilution): 10 mM),NF-kB SEAP reporter activity,RAW-Dual [3]; agonist: LPS (TLR4) 0.1 ug/mL,3.02
same,NF-kB SEAP reporter activity,RAW-Dual [3]; [5],3.35
same,NF-kB SEAP reporter activity,RAW-Dual [3]; [6],2
same,NF-kB SEAP reporter activity,RAW-Dual [3]; [7],1.57
CC(C)c1c(-c2ccccc2)[nH]c2c(C#N)cnn2c1=O.Cl (library stock concentration (final ~1000-fold dilution): 10 mM),NF-kB SEAP reporter activity,RAW-Dual [2]; agonist: LPS (TLR4) 0.1 ug/mL,0.8
same,NF-kB SEAP reporter activity,RAW-Dual [2]; [5],0.816
same,NF-kB SEAP reporter activity,RAW-Dual [2]; [6],0.507
same,NF-kB SEAP reporter activity,RAW-Dual [2]; [7],0.52
CC(C)c1c(-c2ccccc2)[nH]c2c(C#N)cnn2c1=O.Cl,NF-kB SEAP reporter activity,RAW-Dual [1]; [8],0.757
same,NF-kB SEAP reporter activity,RAW-Dual [1]; [4],0.99
CN1CCN(C(c2ccccc2)c2ccccc2)CC1.Cl.Cl,NF-kB SEAP reporter activity,RAW-Dual [1]; [8],0.9
same,NF-kB SEAP reporter activity,RAW-Dual [1]; [4],0.897
CN1CCN(C(c2ccccc2)c2ccccc2)CC1.Cl.Cl (library stock concentration (final ~1000-fold dilution): 10 mM),NF-kB SEAP reporter activity,RAW-Dual [2]; agonist: LPS (TLR4) 0.1 ug/mL,1.15
same,NF-kB SEAP reporter activity,RAW-Dual [2]; [5],0.595
same,NF-kB SEAP reporter activity,RAW-Dual [2]; [6],1.04
same,NF-kB SEAP reporter activity,RAW-Dual [2]; [7],1.02
O.S=c1nc[nH]c2nc[nH]c12,NF-kB SEAP reporter activity,RAW-Dual [1]; [8],0.752
same,NF-kB SEAP reporter activity,RAW-Dual [1]; [4],0.963
O.S=c1nc[nH]c2nc[nH]c12 (library stock concentration (final ~1000-fold dilution): 10 mM),NF-kB SEAP reporter activity,RAW-Dual [2]; agonist: LPS (TLR4) 0.1 ug/mL,1.05
same,NF-kB SEAP reporter activity,RAW-Dual [2]; [5],0.808
same,NF-kB SEAP reporter activity,RAW-Dual [2]; [6],0.594
same,NF-kB SEAP reporter activity,RAW-Dual [2]; [7],0.684
COc1ccc(-c2oc3c(CC=C(C)C)c(OC4OC(CO)C(O)C(O)C4O)cc(O)c3c(=O)c2OC2OC(C)C(O)C(O)C2O)cc1 (stereo not given),NF-kB SEAP reporter activity,RAW-Dual [1]; [8],0.89
same,NF-kB SEAP reporter activity,RAW-Dual [1]; [4],1.13
COc1ccc(-c2oc3c(CC=C(C)C)c(OC4OC(CO)C(O)C(O)C4O)cc(O)c3c(=O)c2OC2OC(C)C(O)C(O)C2O)cc1 (stereo not given) (library stock concentration (final ~1000-fold dilution): 10 mM),NF-kB SEAP reporter activity,RAW-Dual [2]; agonist: LPS (TLR4) 0.1 ug/mL,1.57
same,NF-kB SEAP reporter activity,RAW-Dual [2]; [5],0.992
same,NF-kB SEAP reporter activity,RAW-Dual [2]; [6],1.14
same,NF-kB SEAP reporter activity,RAW-Dual [2]; [7],1.28
C=C1CCCC2(C)C=C3OC(=O)C(C)=C3CC12 (stereo not given),NF-kB SEAP reporter activity,RAW-Dual [1]; [8],0.726
same,NF-kB SEAP reporter activity,RAW-Dual [1]; [4],1.14
C=C1CCCC2(C)C=C3OC(=O)C(C)=C3CC12 (stereo not given) (library stock concentration (final ~1000-fold dilution): 10 mM),NF-kB SEAP reporter activity,RAW-Dual [2]; agonist: LPS (TLR4) 0.1 ug/mL,1
same,NF-kB SEAP reporter activity,RAW-Dual [2]; [5],1.06
same,NF-kB SEAP reporter activity,RAW-Dual [2]; [6],1.52
same,NF-kB SEAP reporter activity,RAW-Dual [2]; [7],1.49
O=c1cc(-c2ccc(O)c(O)c2O)oc2ccccc12,NF-kB SEAP reporter activity,RAW-Dual [1]; [8],0.689
same,NF-kB SEAP reporter activity,RAW-Dual [1]; [4],1.05
O=c1cc(-c2ccc(O)c(O)c2O)oc2ccccc12 (library stock concentration (final ~1000-fold dilution): 10 mM),NF-kB SEAP reporter activity,RAW-Dual [2]; agonist: LPS (TLR4) 0.1 ug/mL,1.08
same,NF-kB SEAP reporter activity,RAW-Dual [2]; [5],0.88
same,NF-kB SEAP reporter activity,RAW-Dual [2]; [6],0.927
same,NF-kB SEAP reporter activity,RAW-Dual [2]; [7],0.532
CCOC(=O)C(CCc1ccccc1)NC(C)C(=O)N1C(C(=O)O)CC2CCCCC21 (stereo not given) (library stock concentration (final ~1000-fold dilution): 10 mM),NF-kB SEAP reporter activity,RAW-Dual [2]; agonist: LPS (TLR4) 0.1 ug/mL,1.25
same,NF-kB SEAP reporter activity,RAW-Dual [2]; [5],1
same,NF-kB SEAP reporter activity,RAW-Dual [2]; [6],1.01
same,NF-kB SEAP reporter activity,RAW-Dual [2]; [7],0.933
CCOC(=O)C(CCc1ccccc1)NC(C)C(=O)N1C(C(=O)O)CC2CCCCC21 (stereo not given),NF-kB SEAP reporter activity,RAW-Dual [1]; [8],0.911
same,NF-kB SEAP reporter activity,RAW-Dual [1]; [4],1.04
CCCCCCCCCCCCCCCC(=O)OC1C(SC)OC(C(NC(=O)C2CC(CCC)CN2C)C(C)Cl)C(O)C1O.Cl (stereo not given) (library stock concentration (final ~1000-fold dilution): 10 mM),NF-kB SEAP reporter activity,RAW-Dual [2]; agonist: LPS (TLR4) 0.1 ug/mL,0.968
same,NF-kB SEAP reporter activity,RAW-Dual [2]; [5],1.08
same,NF-kB SEAP reporter activity,RAW-Dual [2]; [6],0.877
same,NF-kB SEAP reporter activity,RAW-Dual [2]; [7],0.713
CCCCCCCCCCCCCCCC(=O)OC1C(SC)OC(C(NC(=O)C2CC(CCC)CN2C)C(C)Cl)C(O)C1O.Cl (stereo not given),NF-kB SEAP reporter activity,RAW-Dual [1]; [8],1.2
same,NF-kB SEAP reporter activity,RAW-Dual [1]; [4],0.983
COC(=O)NC(C(=O)N1CCCC1c1ncc(-c2ccc(-c3ccc(-c4cnc(C5CCCN5C(=O)C(NC(=O)OC)C(C)C)[nH]4)cc3)cc2)[nH]1)C(C)C (stereo not given),NF-kB SEAP reporter activity,RAW-Dual [1]; [8],1.24
same,NF-kB SEAP reporter activity,RAW-Dual [1]; [4],1.31
Cc1n[nH]c2ncc(C(=O)N3CCCC3c3ccc(Cl)cc3)cc12 (stereo not given),NF-kB SEAP reporter activity,RAW-Dual [1]; [8],1.44
same,NF-kB SEAP reporter activity,RAW-Dual [1]; [4],1.77
COC(=O)NC(C(=O)N1CCCC1c1ncc(-c2ccc(-c3ccc(-c4cnc(C5CCCN5C(=O)C(NC(=O)OC)C(C)C)[nH]4)cc3)cc2)[nH]1)C(C)C (stereo not given) (library stock concentration (final ~1000-fold dilution): 10 mM),NF-kB SEAP reporter activity,RAW-Dual [2]; agonist: LPS (TLR4) 0.1 ug/mL,1.88
same,NF-kB SEAP reporter activity,RAW-Dual [2]; [5],0.935
same,NF-kB SEAP reporter activity,RAW-Dual [2]; [6],0.867
same,NF-kB SEAP reporter activity,RAW-Dual [2]; [7],0.8
Cc1n[nH]c2ncc(C(=O)N3CCCC3c3ccc(Cl)cc3)cc12 (stereo not given) (library stock concentration (final ~1000-fold dilution): 10 mM),NF-kB SEAP reporter activity,RAW-Dual [2]; agonist: LPS (TLR4) 0.1 ug/mL,2.51
same,NF-kB SEAP reporter activity,RAW-Dual [2]; [5],2.07
same,NF-kB SEAP reporter activity,RAW-Dual [2]; [6],1.61
same,NF-kB SEAP reporter activity,RAW-Dual [2]; [7],2.59
Cn1ncc(Cl)c1-c1cc(C(=O)NC(CN)Cc2cccc(F)c2)sc1Cl (stereo not given) (library stock concentration (final ~1000-fold dilution): 10 mM),NF-kB SEAP reporter activity,RAW-Dual [2]; agonist: LPS (TLR4) 0.1 ug/mL,1.53
same,NF-kB SEAP reporter activity,RAW-Dual [2]; [5],1.27
same,NF-kB SEAP reporter activity,RAW-Dual [2]; [6],1
same,NF-kB SEAP reporter activity,RAW-Dual [2]; [7],1.15
